In PubChem BioAssay (Tox21):
“And” between values parts separate entries of the source, which are not always exact repeats. Equal values may be shown once. Values without a mark were called inactive. Results filed as inconclusive are left out. Where a call stands in place of a potency, no number is given. The source made the active and inactive calls. Unless noted, calls come from the whole dose curve; as a rule, active = well fitted curve in the direction sought with a large enough effect in the repeat runs; inconclusive = weak or mixed curves; inactive = no such curve, though single readings can be large; an effect the other way counts as inactive or inconclusive.

Key:
[1] = qHTS assay for small molecules that induce genotoxicity in human embryonic kidney cells expressing luciferase-tagged ATAD5 (AID 651632); note: nearly all actives have a fitted effect of over 15% in size; note: potency is the fitted concentration of half-maximal effect
Summary of the method: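 ATAD5-luc HEK293T, 2,000 cells/well; cpd or DMSO pin-transferred; 16 hr, 37C/5% CO2; Amplite 30 min RT; luminescence.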

[2] = qHTS assay for small molecule agonists of the p53 signaling pathway - cell viability (AID 651633; calls by dose curve; note: nearly all actives have a fitted effect of over 30% in size; note: potency is the fitted concentration of half-maximal effect)
Summary of the method: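 Viability counter-read: CellTiter-Glo luminescence (30 min, room temperature) in the same p53RE-bla plates. These plates had been exposed to compounds for 16 h at 37 C.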

[3] = qHTS assay for small molecules that induce genotoxicity in human embryonic kidney cells expressing luciferase-tagged ATAD5 - cell viability (AID 651634; calls by dose curve; note: nearly all actives have a fitted effect of over 25% in size; note: potency is the fitted concentration of half-maximal effect)
Summary of the method: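 Fluorescence from CellTiter-Fluor, reporting protease activity within live cells, served as the viability read-out. HEK293T cells carrying luciferase-tagged ATAD5 had been treated with compound for 15.5 hr at 37C.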

[4] = qHTS assay for small molecule disruptors of the mitochondrial membrane potential - cell viability (AID 720634; calls by dose curve; note: nearly all actives have a fitted effect of over 20% in size; note: potency is the fitted concentration of half-maximal effect)
Summary of the method: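 Cells: HepG2, 2,000/well, attached overnight. Compound 1 hr, 37 C/5% CO2. +m-MPI dye, +CellTiter-Glo 30 min RT. Readout: luminescence (ATP).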

[5] = qHTS assay for small molecule disruptors of the mitochondrial membrane potential (AID 720635); note: potency is the fitted concentration of half-maximal effect
Summary of the method: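 Mitochondrial membrane potential tracked with Mito-MPS dye, red aggregates (ex 540/em 590 nm) against green monomers (ex 490/em 535 nm). Compound treatment 1 hr at 37C, dye 30 min in HepG2.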

[6] = qHTS assay to test for compound auto fluorescence at 590 nm (red) in HepG2 cells (AID 720674)
Summary of the method: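 We screened compounds on adherent HepG2 cells, incubating them for an hour at 37 C in 5% CO2 before reading emission at 590 nm under 540 nm excitation; values reflect equivalence to Rose Bengal sodium fluorescence.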

[7] = qHTS assay to test for compound auto fluorescence at 535 nm (green) in HepG2 cells (AID 720675)
[8] = qHTS assay to test for compound auto fluorescence at 460 nm (blue) in HEK293 cells (AID 720678)
Summary of the method: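 Triamterene serves as the blue fluorophore standard. Compound signal at 405/460 nm is read in HEK293 wells (2,000 cells, 10% dialyzed FBS) after overnight treatment at 37C.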

[9] = qHTS assay to test for compound auto fluorescence at 590 nm (red) in HEK293 cells (AID 720679)
Summary of the method: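 We plated HEK293 cells in 10% dialyzed FBS medium, let them adhere for 4-5 hr, then added 23 nL compound. Overnight at 37C and 5% CO2 preceded fluorescence measurement at 540/590nm.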

[10] = qHTS assay for small molecule agonists of the p53 signaling pathway (AID 651631; calls by dose curve; note: nearly all actives have a fitted effect of over 15% in size; note: potency is the fitted concentration of half-maximal effect)
Summary of the method: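 p53RE-bla HCT-116 cells; compounds 16 h, 37 °C; LiveBLAzer B/G FRET substrate 2 h RT; fluorescence intensity read-out, qHTS format.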

Structure (SMILES)	Potency [1]	Potency [2]	Potency [3]	Potency [4]	Potency [5]	outcome [6]	outcome [7]	Potency [8]	outcome [9]	Potency [10]
CCOc1cc(C(C)(C)C)ccc1C1COC(c2c(F)cccc2F)=N1 (stereo not drawn)	inactive	41600 nM (active)	inactive	29.5 µM (active)	16.6 µM (active)	inactive	inactive	inactive	inactive	–
CCCCCCCCCCCCCCCC[n+]1ccccc1	–	67.6 µM (active) [middle of 4 runs]	63.9 µM (active) and 48.6 µM (active)	63.9 µM (active) and 60.3 µM (active)	24.3 µM (active) [middle of 4 runs]	inactive	inactive	inactive	inactive	26.6 µM (active) and 71.7 µM (active)
N#CCCSCCC#N	inactive	inactive	inactive	inactive	inactive	inactive	inactive	inactive	inactive	–
Cc1ccc(OP(=O)(Oc2ccccc2)Oc2ccccc2)cc1	–	inactive	inactive	–	0.983 µM (active)	–	inactive	inactive	inactive	inactive
COc1ccc(/C(=C/C(=O)N2CCOCC2)c2ccc(Cl)cc2)cc1OC	–	inactive	inactive	inactive	–	–	inactive	inactive	inactive	inactive
c1ccc(OCC2CO2)cc1 (stereo not drawn)	–	inactive	–	inactive	–	–	inactive	inactive	inactive	inactive
BrCBr	–	inactive	–	inactive	inactive	–	inactive	inactive	inactive	inactive
CCC(C)c1cc([N+](=O)[O-])cc([N+](=O)[O-])c1OC(=O)C=C(C)C (stereo not drawn)	inactive	–	30.6 µM (active)	–	–	–	inactive	inactive	inactive	12.2 µM (active)
Oc1ccc(C2(c3ccc(O)cc3)c3ccccc3-c3ccccc32)cc1	inactive	172 nM (active)	–	–	61.1 µM (active)	inactive	inactive	inactive	inactive	61.1 µM (active)
c1ccc2c(c1)OCC(C1=NCCN1)O2 (stereo not drawn)	inactive	inactive	inactive	inactive	27.8 µM (active)	inactive	inactive	inactive	inactive	–
CC(Cc1ccc(C(C)(C)C)cc1)CN1C[C@@H](C)O[C@@H](C)C1 (stereo partly drawn)	inactive	inactive	inactive	inactive	61.1 µM (active)	inactive	inactive	inactive	inactive	–
CCC[CH2][Sn]([CH2]CCC)([CH2]CCC)[O]C(=O)c1ccccc1	inactive	611 nM (active)	1.22 µM (active)	2.17 µM (active)	0.077 µM (active)	inactive	inactive	inactive	inactive	–
N#CNC#N	–	inactive	inactive	inactive	–	inactive	inactive	inactive	inactive	inactive
COc1cc(C=O)cc2c1[C@H](COC(N)=O)[C@]1(OC(C)=O)ON2C[C@H]2[C@@H]1N2C(C)=O	inactive	–	–	inactive	inactive	inactive	inactive	inactive	inactive	1.54 µM (active)
CCN	–	inactive	inactive	inactive	inactive	inactive	inactive	inactive	inactive	inactive
CC(=O)C(Cl)(Cl)Cl	inactive	inactive	13.2 µM (active)	0.209 µM (active)	0.743 µM (active)	inactive	inactive	inactive	inactive	–
N#CSCSC#N	19.8 µM (active) and 30.3 µM (active)	62.5 µM (active) and 60.5 µM (active)	–	–	62.5 µM (active) and 48.1 µM (active)	–	inactive	inactive	inactive	5.57 µM (active) and 10.8 µM (active)
C[C@H]1O[C@@H](O[C@H]2[C@@H](O)C[C@H](O[C@H]3[C@@H](O)C[C@H](O[C@H]4CC[C@@]5(C)[C@H](CC[C@@H]6[C@@H]5CC[C@]5(C)[C@@H](C7=CC(=O)OC7)CC[C@]65O)C4)O[C@@H]3C)O[C@@H]2C)C[C@H](O)[C@@H]1O	inactive	47.3 nM (active) and 12.3 nM (active)	53.1 nM (active) and 30.8 nM (active)	inactive	119 nM (active) and 97.5 nM (active)	inactive	inactive	inactive	inactive	–
ClC(Cl)=C(c1ccc(Cl)cc1)c1ccc(Cl)cc1	inactive	70.3 µM (active) and 48.6 µM (active)	inactive	inactive	22.2 µM (active) and 24.3 µM (active)	inactive	inactive	inactive	inactive	–
Oc1ccc(C(c2ccc(O)cc2)(C(F)(F)F)C(F)(F)F)cc1	–	68.2 µM (active) and 43.3 µM (active)	inactive	inactive	2.72 µM (active) and 4.86 µM (active)	inactive	inactive	inactive	inactive	60.8 µM (active) and 54.5 µM (active)
CC(C)CCCCCCCOP(=O)(Oc1ccccc1)Oc1ccccc1	–	inactive	–	–	–	inactive	inactive	inactive	inactive	inactive
O=C(O)c1cc[c]([Hg][Cl])cc1	–	–	–	inactive	–	inactive	inactive	inactive	inactive	61.1 µM (active)
BrC(Br)Br	–	inactive	inactive	inactive	–	inactive	inactive	inactive	inactive	inactive
